Screens as filed in PubChem.
The list is not random: actives were taken first. Their share in the collection is about 21%.
Shiga toxin inh: Shiga toxin inhibition; inhibition, % at 38.7 µM; AID 2315; Vero cells, Shiga toxin protein synthesis inhibition reporter; hit rate 9.2% among 290,000; in the data active = inhibition mostly above about 28%, no sharp cut-off; inactive = mostly below about 43%; note: 0% is about no effect
Pf growth 96h: P. falciparum growth inhibition at 96 hours; P. falciparum luciferase reporter growth, 96 h; Potency, µM (doses to about 28.7 µM), for the others: at the top dose activity change, negative = inhibition, hits mostly inhibitors; hit rate 6.9% among 320,000; note: potency is the fitted concentration of half-maximal effect; % is set by controls: 0 for no effect and ±100 for the full control effect
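Compounds incubated with erythrocytes infected by luciferase-expressing P. falciparum (2% hematocrit, 0.05% parasitemia final) for 96 hours, 37 C in 5% CO2. Growth inhibition scored as decreased luciferase luminescence.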
Cycloheximide cs: counter-screen for Shiga toxin inhibitors: cycloheximide protein synthesis inhibition; cell reporter, cycloheximide protein synthesis inhibition counterscreen; max response, %; hit rate 12% among 300,000; AID 2314; in the data active = max response mostly above about 13%, no sharp cut-off; inactive = mostly below about 14%; note: read at 38.3 µM for the half of the compounds with a filed dose; 0% is about no effect
Pf growth 48h: P. falciparum growth inhibition at 48 hours (one generation); P. falciparum luciferase growth in erythrocytes, 48 h; Potency, µM (titrated, usually from 28.7 µM), without a hit: at the highest dose activity change, negative = inhibition, hits mostly inhibitors; hit rate 5.9% among 310,000; note: potency is the fitted concentration of half-maximal effect; % is set by controls: 0 for no effect and ±100 for the full control effect
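Firefly luciferase activity from engineered P. falciparum reports growth; inhibitors lower the luminescent signal. Cultures contained 2% hematocrit erythrocytes at 0.1% final parasitemia.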
An asterisk follows results filed as active; i = inactive; u = inconclusive; x = no result shown; + = active, no number. Unless noted, calls come from the whole dose curve; as a rule, active = well fitted inhibition curve with a large enough effect; inconclusive = small, poorly fitted or top-dose-only effect, or another doubt; inactive = no such curve, though single readings can be large or run the other way.

SMILES	Shiga toxin inh	Pf growth 96h	Cycloheximide cs	Pf growth 48h
O=C(OCc1nc2ccccc2s1)c1ccco1	90*	u	36*	118%
C=C(C)CNC(=S)NN=C1c2ccccc2-c2ccccc21	-12	u	9	2%
COc1ccccc1NS(=O)(=O)c1ccc(N/N=C/c2c(C)nn(-c3ccccc3)c2N2CCCC2)c([N+](=O)[O-])c1	4	u	-3	3.3µM*
CCOc1ccc(S(=O)(=O)N2CCC(C(=O)NCCc3ccc(S(N)(=O)=O)cc3)CC2)cc1	-13	u	0	-7%
Cc1cccc(C)c1NC(=O)CSc1nnc(Cc2ccccc2)o1	13	12µM*	-2	-17%
CC(C)(C)c1ccccc1NC(=S)NC1CCCC1	-14	-19%	-1	0%
Cc1ccc(C(=O)CC(=O)c2ccccc2C)c(O)c1	39	u	20*	u
CC(=O)c1cccc(NS(=O)(=O)c2ccc(N/C=C\C(=O)c3ccc(C)cc3)cc2)c1	15	u	13	u
Cc1ccc(S(=O)(=O)NCC(=O)OCc2csc(-c3ccccc3)n2)cc1	-9	59%	15*	17%
Cc1noc(C)c1C(=O)Nc1nc(-c2ccccc2Cl)cs1	66*	89%	36*	62%
Cc1cc(C)c2nc(-n3nc(C)cc3N)cc(C)c2c1	108*	100%	26*	205%
Cc1nc(CS(=O)c2ccc(Cl)cc2)cc(N2CCOCC2)n1 (stereo not drawn)	12	95%	6	-10%
COCc1nc2ccccc2n1CCOc1ccccc1OC	23	199%	6	u
CCOC(=O)c1[nH]c2ccc(OC)cc2c1C	73*	153%	29*	69%
Cc1ccc(CNC(=O)CSc2n[nH]c(N)n2)cc1	-7	u	-2	21%
CCOc1ccc(N=C(/C(C(=O)C(=O)N2CCOCC2)=C(/O)c2ccccc2)c2ccccc2)cc1	62*	350%	47*	149%
Nc1cc(-c2ccccc2)c[nH]c1=O	25	x	4	x
COC(=O)c1ccccc1NC(=O)c1c(O)c2c([nH]c1=O)CCCC2	-7	x	-3	29%
COc1ccccc1N(CC(=O)NCCSCc1ccco1)S(=O)(=O)c1ccccc1	-1	0%	-4	u
O=C(CNC(=O)c1ccccc1F)OCc1nc2ccccc2s1	67*	46%	25	36%
CCOc1ccc(OCc2cccc(C(=O)N3CCOCC3)c2)cc1	127*	33%	101*	141%
Cc1cc(=O)n2nc(N3CCC(C(=O)NCc4ccc(Cl)cc4)CC3)sc2n1	-6	51%	11	-13%
C/C(CC(=O)Nc1ccc(N(C)C)cc1)=N\NC(=O)C(=O)NCc1ccccc1	-15	4.7µM*	0	25%
CCCCS(=O)(=O)N1CCCC(C(=O)Oc2ccc(Cl)cc2)C1 (stereo not drawn)	2	-9%	-1	5%
O=C(COC(=O)/C=C/c1ccccc1[N+](=O)[O-])Nc1ccc(OCc2ccccc2)cc1	39*	114%	17*	95%
SMILES	Shiga toxin inh	Pf growth 96h	Cycloheximide cs	Pf growth 48h
COCc1cc(CN2CCN(C)CC2)c(O)c2ncccc12	-7	8.3µM*	-4	x
c1ccc2c(c1)CCOC2CNCCCN1CCCCC1 (stereo not drawn)	-6	12µM*	-4	u
C1=C(c2ccccc2)Nc2nnnn2C1c1cccs1 (stereo not drawn)	69*	-4%	16*	50%
O=S(=O)(c1ccccc1)c1nc(-c2ccco2)oc1NCc1ccccc1	15	8.3µM*	9	x
Cc1ccc(Cl)cc1N(C)C(=O)Cn1ncc2c([nH]c3ccccc32)c1=O	-2	u	6	u
O=C(Nc1ccc(Cl)cc1)N1CCC(c2nc(-c3ccc(F)cc3)no2)CC1	53*	106%	35*	u
CSc1n[nH]c(NCc2ccccc2)n1	29*	x	9	19%
Cc1nn(CCCC(=O)N2CCN(c3ccc(F)cc3)CC2)c(C)c1[N+](=O)[O-]	-8	11%	-11	17%
CC(C)(C)OC(=O)N[C@@H](Cc1ccccc1)C(=O)NCC1CCC(C(=O)O)CC1 (stereo partly drawn)	15	16%	0	6%
COc1ccc(CCC(=O)NCCOc2ccc(Cl)cc2)cc1	40	19%	32*	0%
